Results on 83 molecules are retold here after PubChem BioAssay AID1986 (Sanford-Burnham Center for Chemical Genomics, 2009).

A short description of the assay: cell-free HIV fusion peptide-binding blockers – biochemical, uHTS, fluorescence dequenching, primary screen (AID 1986). Conditions: 30 min, stronger effect = higher value.
The mark [1] stands for this setting: measured here: repeat confirmation average inhibition, at 18.6 µM.

Structures are written as SMILES. About 890 (0.31%) of roughly 290,000 compounds were called active. Rule as the data show it: active = inhibition mostly above about 52% (no sharp cut-off); inactive = mostly below about 76%. The entries come from a sample that favours actives as a whole.

For the molecule `Cc1[nH]c2ccccc2c1/C=C/c1cc[n+](C)cc1`, the inhibition (in general, the relative decrease from the control value, in per cent) (at 20 µM) is 144% (inactive).
Still for that read-out and setting: as for `COC(=O)Nc1nnc(-c2ccccc2Cl)s1`, the figure is -1.6% (inactive).
For `O=C1O/C(=C/C(=O)N2CCOCC2)c2ccccc21`, under “at 20 µM”, the inhibition was 1.9% (inactive).
Take `CC[n+]1ccc(/C=C/c2c[nH]c3ccccc23)cc1`: the inhibition is, setting by setting: (at 20 µM) 97.2% (active); under setting [1], 77.7%.
For `COc1ccc2nc(NC(=O)Cn3cnc4c(=O)n(C)c(=O)n(C)c43)sc2c1`, under “at 20 µM”, the inhibition was 4% (inactive).
Same read-out and setting: as for `CCN(c1ccccc1)S(=O)(=O)c1ccc(OCC(=O)Nc2cc(C)on2)cc1`, the figure is -4% (inactive); as for `CCOc1ccc(/C=C2/C(=O)N(c3ccc(OC)cc3)C(=S)N2CC(=O)OC)cc1OCC`, 2.5% (inactive).
As to `CN(C)c1ccc(N=Nc2nc3ccccc3n2C)cc1`, where the note is “at 20 µM”, the inhibition is -6% (inactive).
With `CCOc1ccccc1N(CC(=O)NCCc1ccccc1)C(=O)CCC(=O)Nc1ccccn1`, the inhibition (at 20 µM) was 0% (inactive).
Take `CC1=C(C#N)C(=O)N(C2CCS(=O)(=O)C2)C(=O)/C1=C\c1ccc(C)o1` (configuration not stated): the inhibition (at 20 µM) was 101% (active).
Take `C/C(C/C(C)=C1/SC(=S)NC1=O)=C1\SC(=S)NC1=O`: the inhibition (at 20 µM) was 69.5% (active).
As to `Cc1ccc(C)c(N(C(=O)c2csnn2)C(C(=O)NC2CCCCC2)c2ccncc2)c1` (configuration not stated), the inhibition (at 20 µM) was -2.4% (inactive).
Turning to `COc1cc2ccccc2cc1C(=O)NC(=S)Nc1ccc(C(=O)O)cc1`, the inhibition is, setting by setting: (at 20 µM) 53.8% (inactive); under setting [1], 2.1%.
As for `CN(C)c1cccc(NC(=O)c2cccc3ccccc23)c1`, the inhibition (at 20 µM) was -1.2% (inactive).
For `CC1(C)CCCC2=C1CC1C(=O)N(Cc3cccnc3)C(=O)C1C2` (configuration not stated), the inhibition (at 20 µM) was 1.5% (inactive).
For the molecule `NC(=O)CSc1nc(C23CC4CC(CC(C4)C2)C3)nc2ccccc12`, for the setting “at 20 µM”, the inhibition was -1.1% (inactive).
Take `O=[N+]([O-])c1ccc(S(=O)(=O)Nc2nc3ccccc3nc2Nc2ccccc2)cc1`: for the setting “at 20 µM”, the inhibition was 1% (inactive).
Take `CCN(CC)c1ccc2cc(/C(N)=N/NC(=O)c3cccs3)c(=O)oc2c1`: the inhibition reads like this: (at 20 µM) 99.5% (active); under setting [1], 53.8%.
For the molecule `Cc1ccccc1N=Nc1ccc(O)c2ncccc12`, the inhibition (at 20 µM) is -1.3% (inactive).
Take `Cc1c(O)c2c3c(cccc3c1O)C(=O)N(c1ccccc1)C2=O`: the inhibition reads like this: (at 20 µM) 57.9% (active); under setting [1], 55.3%.
Regarding `CCCCOc1ccc(-c2cc(C(F)(F)F)c(C#N)c(SCC(=O)O)n2)cc1`, the inhibition (at 20 µM) was 79.3% (active).
The same measure, in the same setting: next, `Cc1sc2nc(C3CC3)nc(N3CCN(S(=O)(=O)c4ccc(F)cc4)CC3)c2c1C`: -0.3% (inactive).
Turning to `CC1=Nc2nc(N3CCCCC3)c(C#N)c3c4c(nc(c23)N1)N(c1ccc(C(C)C)cc1)C(=O)C4`, under “at 20 µM”, the inhibition is 63.9% (active).
Turning to `CC(C)(C)c1ccc(NC(=O)C2CCCN(c3cnccn3)C2)cc1` (configuration not stated), the inhibition (at 20 µM) was -0.1% (inactive).
On to `CCCN1C(=O)/C(=C/c2c(NCCCOC(C)C)nc3c(C)cccn3c2=O)SC1=S`, for which the inhibition (at 20 µM) is 1.8% (inactive).
As to `Cc1ccc(S(=O)(=O)N/N=C\c2cn(CC(N)=O)c3ccccc23)cc1`, under “at 20 µM”, the inhibition was 0.7% (inactive).
As for `COC(=O)c1cc(O)c(O)c(O)c1`, where the note is “at 20 µM”, the inhibition was 11% (inactive).
For `COC(=O)c1sc(N2C(=O)C(O)=C(C(=O)c3ccc(C)o3)C2c2ccc(OC)c(OC)c2)nc1C` (configuration not stated), the inhibition (at 20 µM) was 15.3% (inactive).
Same read-out and setting: as for `Clc1ccc2nc3c4ccccc4cnn3c2c1`, the figure is 0% (inactive).
With `O=C(COC(=O)c1ccc([N+](=O)[O-])s1)NC(c1ccccc1)c1ccccc1`, under “at 20 µM”, the inhibition is 0% (inactive).
With `Cc1cc2nc3c(=O)n(C4CCCCC4)c(=O)[nH]c3nc2cc1N`, for the setting “at 20 µM”, the inhibition is 66.8% (active).
For `Cc1cc(O)c(C=Nc2ccc(N3CCOCC3)cc2)c(C)c1Cl`, the inhibition reads like this: (at 20 µM) 80.4% (active); under setting [1], 73.9%.
Consider `COc1ccc2c(=O)cc(-c3ccccc3F)oc2c1`, for which, where the note is “at 20 µM”, the inhibition is -1.9% (inactive).
The same measure, in the same setting: next, `Cc1ccc(/C=C/S(=O)(=O)NCC(=O)O)cc1`: 4.8% (inactive); `O=c1[nH]nc(SCc2ccccc2Cl)n1-c1ccc2c(c1)OCCO2`: -1.4% (inactive).
Same read-out and setting: next, `CC(C)C(=O)Nc1ccc([N+](=O)[O-])cc1Br`: 1.2% (inactive).
For `O=C(CCCN1C(=O)/C(=C/c2ccco2)SC1=S)Nc1ccccc1C(=O)O`, the inhibition is, setting by setting: (at 20 µM) 67.2% (inactive); under setting [1], 29.8%.
Turning to `O=C(c1ccc(Cl)cc1)c1c[nH]c(C(=O)NNc2ccccc2)c1`, the inhibition (at 20 µM) was -4.1% (inactive).
`O=C(/C=C/c1ccccc1)Nc1ccc(Cl)cn1`: the inhibition (at 20 µM) was 1% (inactive).
On to `O=C(CCS(=O)(=O)c1ccc2c(c1)NC(=O)CO2)NCCc1ccc(Cl)cc1`, for which the inhibition (at 20 µM) is 0.2% (inactive).
As for `Cc1cc(C)c2nc(-n3nc(C)cc3N)cc(C)c2c1`, the inhibition (at 20 µM) was -0.5% (inactive).
The same measure, in the same setting: as for `COc1cc(CNCc2ccccc2Cl)ccc1OCC(=O)NC1CCCCC1`, the figure is 0.7% (inactive).
As to `COc1cc2c(cc1OC)-c1cc3ccc4c(c3c[n+]1CC2)OCO4`, the inhibition reads like this: (at 20 µM) 120% (active); under setting [1], 70.7%.
`O=C(N=Nc1c(O)[nH]c2ccccc12)c1ccc(CN2CCOCC2)cc1`: for the setting “at 20 µM”, the inhibition is -1.7% (inactive).
Turning to `N#C/C(=C/c1ccc(-c2ccc(S(N)(=O)=O)cc2)o1)c1nc2ccccc2s1`, under “at 20 µM”, the inhibition was 149% (inactive).
For the molecule `CCOc1ccc(/C=C(\C)C(=O)c2c(C)cc(C)[nH]c2=O)cc1`, the inhibition (at 20 µM) is -0.3% (inactive).
Regarding `O=C(O)c1ccc(/C=C/c2nc3sc4c(c3c(=O)[nH]2)CCC4)cc1`, the inhibition (at 20 µM) is 33.6% (inactive).
For the molecule `Cc1cccn2c(=O)c3cc(C(=O)NCc4cccnc4)c(=N)n(C)c3nc12`, the inhibition (at 20 µM) was -1.4% (inactive).
Take `CCOC(=O)c1ccc(N=Nc2c(C)c(C#N)c(O)[nH]c2=O)cc1`: the inhibition (at 20 µM) is 4.3% (inactive).
On to `Cc1onc(-c2ccccc2Cl)c1C(=O)Nc1ccc(Br)cc1`, for which the inhibition (at 20 µM) was -0.2% (inactive).
On the same count and under the same terms, as for `O=C(Nc1cccc2ncccc12)c1ccc(F)cc1`, the figure is 2.1% (inactive); as for `Cc1onc(-c2c(Cl)cccc2Cl)c1C(=O)Nc1nccs1`, -1% (inactive).
As for `CCCCCOc1ccc(/C=c2\sc3nc(=O)c(-c4ccccc4)nn3c2=O)cc1OC`, the inhibition (at 20 µM) was 51.8% (active).
Regarding `Cc1c(C(=O)OCC(=O)N(C)c2ccccc2)oc2ccccc12`, the inhibition (at 20 µM) was 1.2% (inactive).
Still for that read-out and setting: next, `Cc1ccc(CNC(=O)C2CCN(C(=O)c3cccc(Cl)c3)CC2)cc1`: 1.1% (inactive).
As to `CC(=O)Nc1sc(N/N=C/c2ccccc2)nc1-c1ccc(C)cc1`, the inhibition (at 20 µM) is 0.1% (inactive).
Same read-out and setting: next, `CCOc1ccc(/C=C2\SC(=S)N(C(C(=O)O)c3ccccc3)C2=O)cc1OC` (configuration not stated): 12.1% (inactive); `C=CCN1C(=O)/C(=C\C=C2\N(C)c3ccccc3C2(C)C)SC1=S`: 54.6% (active).
In the case of `Nc1c(C(=O)OCC2CCCO2)c2nc3ccccc3nc2n1-c1ccc2c(c1)OCCO2` (configuration not stated), for the setting “at 20 µM”, the inhibition was 0.3% (inactive).
Turning to `CC(C)NC(=O)c1ccc(CN2CCC(Cc3ccccc3)CC2)cc1`, the inhibition (at 20 µM) was -0.1% (inactive).
Same read-out and setting: as for `C=CCN1C(=O)/C(=C/c2ccc(N(C)C)cc2)S/C1=N\c1nnc(CC)s1`, the figure is 61.5% (active); as for `COc1cc(N2CCCC2)c(OC)cc1C=O`, -2.7% (inactive).
Turning to `O=C(O)c1ccc(-n2cccc2/C=N\NC(=O)c2cc3cc(Br)ccc3o2)cc1`, the inhibition (at 20 µM) was 50.1% (active).
Take `CCOC(=O)c1c(-c2ccc(C)cc2)csc1NC(=O)/C(C#N)=C/c1ccc(O)c(OC)c1`: the inhibition reads like this: (at 20 µM) 95% (inactive); under setting [1], 7.7%.
Turning to `CCCCNC(=O)CNC(=S)N(Cc1ccc(C)cc1)Cc1ccco1`, where the note is “at 20 µM”, the inhibition was 2.5% (inactive).
With `N=C1/C(=C\c2ccc(SCc3ccco3)o2)C(=O)N=C2SC=NN12`, the inhibition (at 20 µM) is 100% (inactive) and the inhibition under setting [1] amounted to 7.1%.
As for `COc1ccc(CC(=O)N(C)CC(=O)Nc2ccccc2SC)cc1`, the inhibition (at 20 µM) is 3.4% (inactive).
For the molecule `COc1cc(/C=C2/C(=O)NN(c3ccccc3)C2=O)cc(Br)c1O`, the inhibition (at 20 µM) is 34.5% (inactive).
In the case of `COc1ccccc1/C=C/C(=O)NCC(=O)n1nc(C)cc1C`, the inhibition (at 20 µM) is 0.9% (inactive).
For the molecule `CC(=O)Nc1c(-c2cc(=O)oc3cc(C)ccc23)oc2ccccc12`, under “at 20 µM”, the inhibition is -0.7% (inactive).
As to `O=C1NN(c2ccccc2)C(=O)/C1=C/c1ccc(Sc2cccc3ccccc23)o1`, the inhibition (at 20 µM) is 71.8% (active).
Same read-out and setting: as for `O=C(O)C1Nc2c(C(F)(F)F)ccc(Cl)c2C2C=CCC12` (configuration not stated), the figure is 37.7% (inactive); as for `Cc1ccc(C(=O)NCC(c2ccc(F)cc2)N2CCOCC2)cc1` (configuration not stated), -1.6% (inactive); as for `CC(C)OC(=O)CSc1nc(C(C)C)nc2ccccc12`, 1.3% (inactive).
On to `COc1cc(CNc2ccc(S(N)(=O)=O)cc2)ccc1OCC(=O)NC1CCCCC1`, for which the inhibition (at 20 µM) is -1% (inactive).
Same read-out and setting: next, `CCC(=O)Nc1cc(Cl)ccc1C(=O)O`: -0.2% (inactive); `O=C1NC(=Nc2ccccc2Cl)S/C1=C\c1ccc(C(=O)O)cc1`: 26.9% (inactive).
Turning to `CC(=O)c1ccc(-n2nnnc2SCC(=O)Nc2sc(C)c(C)c2C#N)cc1`, the inhibition (at 20 µM) is 6.6% (inactive).
On to `CCOC(=O)C1=NOC(CNC(=O)c2c(-c3ccccc3Cl)noc2C)C1` (configuration not stated), for which, for the setting “at 20 µM”, the inhibition is 0.6% (inactive).
On to `O=C(N/N=C/c1ccc(-c2ccc(Cl)c(C(=O)O)c2)o1)c1cc2c(ccc3ccccc32)o1`, for which, for the setting “at 20 µM”, the inhibition was 50.3% (active).
Take `Clc1ccc(Cc2noc(-c3cccs3)n2)cc1`: the inhibition (at 20 µM) is 1.2% (inactive).
Still for that read-out and setting: as for `O=C(O)c1ccc(Cl)c2c1C1C=CCC1C(c1ccccn1)N2` (configuration not stated), the figure is -3.1% (inactive); as for `Cc1[nH]n(-c2ncc(-c3ccc(Cl)cc3)s2)c(=O)c1C(c1ccc(Cl)cc1)C(C#N)C#N` (configuration not stated), 48.5% (inactive).
